# Reference: PubChem BioAssay (NCI)
# Where “and” joins values, the source holds several entries; their conditions need not be identical. Identical values can stand only once. This is part of a sample that, as a whole, favours compounds with a hit. Of some 83,000 tested, about 20% had one in any assay.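 Plates (96-well) were seeded with cells, treated with compound at one concentration, and incubated for 48 hours before percent growth was determined.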 Calls of active or inactive are those of the source. Rule for the calls: active = growth percent below 10; inactive = the rest.
# Tested on: UACC-62 melanoma
# Assay: NCI-60 one-dose screen, 48 h (100 = growth as untreated, 0 = no growth, -100 = all killed)
# Settings: 10 µM unless noted
row,Structure (SMILES),growth
1,COc1c(OC)c(OC)c2c(c1OC)c(=O)c1ccccc1n2C,38.1% [100 µM] (inactive) and -44.4% [100 µM] (active)
2,O=C(O)c1n[nH]nc1Cl,43.6% [100 µM] (inactive) and 103% [100 µM] (inactive)
3,CC(=N/N=C/c1ccccn1)/C(C)=N/N=C(C)/C(C)=N/N=C(C)/C(C)=N/N=C(C)/C(C)=N\N=C\c1ccccn1,92.9% [100 µM] (inactive) and 85% [100 µM] (inactive)
4,CCCCCCSC[C@H](OC(C)=O)[C@@H](OC(C)=O)[C@@H](OC(C)=O)[C@@H](COC(C)=O)OC(C)=O,51.3% [100 µM] (inactive) and 71.8% [100 µM] (inactive)
5,COC(=O)/C=C\C(C#N)(C#N)N=Cc1ccsc1,-87.5% [100 µM] (active) and -74.6% [100 µM] (active)
